Assay results as given in PubChem BioAssay AID463173 (ICCB-Longwood Screening Facility, Harvard Medical School, 2010).
The campaign covered roughly 52,000 compounds. About 4,300 (8.3%) were called active. No stated cut-off is given here; in the data, active means survival mostly below about 52% (no sharp cut-off); inactive means mostly above about 56%. Only a selection was taken, and actives are over-represented in it overall.

Each molecule was assayed on DeltatarO mutant (assay: growth inhibition of S. aureus wild type versus tarO mutant, primary screen, teichoic acid synthesis inhibitors, RN4220, OD600 (AID 463173)). Settings: OD600, 18 h, active compounds read low, screened at 18.75 µg/mL (by protocol).

Row | SMILES | survival
1 | CCc1sc(Nc2cccc(Cl)c2C)nc1-c1cc2cccc(OC)c2oc1=O | 67% (inactive)
2 | COc1ccc2c(c1)Cc1sc(NC(=O)c3cccc(C)c3)nc1-2 | 18% (active)
3 | CCC(=O)Nc1sc2c(c1C(=O)Nc1ccc(OC)cc1)CCC(C(C)(C)C)C2 (configuration not stated) | 13% (active)
4 | Cc1cccc(NC(=O)CN2C(=O)C3(SCC(=O)N3c3ccccc3)c3ccccc32)c1 (configuration not stated) | 123% (inactive)
5 | Cc1cc(Nc2ccc(Br)c(C)c2)n2nc(-c3ccco3)nc2n1 | -5% (active)
6 | CCOc1ccc(N2CC(NC(=O)C3CCCCC3)CC2=O)cc1 (configuration not stated) | 75% (inactive)
7 | NNC(=O)C(Sc1n[nH]c(=O)[nH]c1=O)c1ccccc1 (configuration not stated) | 80% (inactive)
8 | CC1(c2ccccc2)CC(C)(C)N(C(=O)c2cccc(Cl)c2)c2ccccc21 (configuration not stated) | 8% (active)
9 | COc1ccc(NC(=O)C2CCCN(c3cnccn3)C2)c(OC)c1 (configuration not stated) | 107% (inactive)
10 | COc1cc(OC)c(C2Nc3c(C)cccc3-c3cc(C)nn32)cc1OC (configuration not stated) | 184% (inactive)
11 | COc1ccc(Br)cc1CNC(=O)CN1CCSc2ccccc21 | 88% (inactive)
12 | COc1ccc(-n2ncc(C(=O)NCCN3CCOCC3)c2C2CCN(C(=O)OC(C)(C)C)CC2)cc1 | 119% (inactive)
13 | O=C(Nc1ccc(S(=O)(=O)N2CCC(c3nc4ccccc4s3)CC2)cc1)c1ccc(F)cc1 | 63% (inactive)
14 | CCOc1ccc2nc(NC(=O)c3ccccc3)sc2c1 | 41% (active)
15 | Cc1ccc(Cl)cc1N1CCN(C(=O)C2CCN(Cc3nc(-c4cccc(Cl)c4)oc3C)CC2)CC1 | -8% (active)
16 | COc1ccc(C)cc1NC(=O)c1ccc(NS(=O)(=O)c2c(C)noc2C)cc1 | 83% (inactive)
17 | COc1ccc(CCNC(=O)CCS(=O)(=O)c2cc(Br)cc3c2N(C(C)=O)CC3)cc1OC | 53% (inactive)
18 | O=C(COc1ccc(F)cc1)Nc1ccc2nc(SCC(=O)N3CCCC3)sc2c1 | 91% (inactive)
19 | O=C(NCC(c1cccnc1)N1CCc2ccccc21)c1cccc(F)c1 (configuration not stated) | 44% (active)
20 | CCc1nn(CC(=O)NCc2ccccc2Cl)c(=O)c2cc3ccccc3n12 | 62% (inactive)
21 | Cc1cc2c(cc1S(=O)(=O)N(CCN(C)C)Cc1ccco1)OCC(=O)N2 | 98% (inactive)
22 | Cc1ccc(-c2nc3c(c(SCC(=O)Nc4ccccc4Cl)n2)Cc2c(CO)cnc(C)c2O3)cc1 | 46% (active)
23 | O=C(CSc1nc(-c2ccc(F)cc2)[nH]c1-c1ccccc1)Nc1ccccc1 | 67% (inactive)
24 | COc1ccc(N2CCN(CCN3CCCCC3)CC2)cc1 | 83% (inactive)
25 | Nc1nc(-c2ccco2)nn1C(=O)c1ccc(Cl)cc1Cl | 91% (inactive)

Row | SMILES | survival
26 | CC(=O)OC(COCc1ccccc1)Cn1cnc2ccccc21 (configuration not stated) | 69% (inactive)
27 | CC(C)Cn1cc(NC(=O)N2CCN(c3cccc(C(F)(F)F)c3)CC2)c2ccccc2c1=O | 77% (inactive)
28 | COc1ccccc1N1CCN(S(=O)(=O)c2c(C)sc3ncn(CC(=O)N(C)c4ccc(Cl)cc4)c(=O)c23)CC1 | 65% (inactive)
29 | Clc1ccccc1CNc1nc2ccccc2c2nc(-c3cccnc3)nn12 | 86% (inactive)
30 | CCC(=O)N1CCc2cc(S(=O)(=O)NC(Cc3ccccc3)C(=O)O)ccc21 (configuration not stated) | 25% (active)
31 | COc1ccc(-n2c(-c3ccco3)nc3c(cnn3-c3ccc(C)cc3)c2=O)cc1 | 73% (inactive)
32 | CCS(=O)(=O)N1CCc2cc(C(=O)NCc3ccc(Cl)cc3)ccc21 | 92% (inactive)
33 | COc1ccc(CNC(=O)c2cccn2-c2nnc(N3CCCCC3)s2)c(OC)c1 | 0% (active)
34 | Cc1ccc(Nc2nc3ccc(C(=O)c4ccccc4)cc3n3c(C)nnc23)c(C)c1 | 105% (inactive)
35 | NC(=O)c1c(NC(=O)CS(=O)(=O)c2ccc(Cl)cc2)sc2c1CCCCC2 | 82% (inactive)
36 | Cc1ccc(Nc2c(-c3cccnc3)nc3ccc(Cl)cn23)cc1 | 83% (inactive)
37 | CCCCN(CCCC)S(=O)(=O)c1ccc2oc(C(=O)NCc3ccccc3)c(C)c2c1 | 99% (inactive)
38 | COc1ccccc1NC(=O)CN1C(=O)CSc2ccc(S(=O)(=O)N3CCCC3)cc21 | 99% (inactive)
39 | CCc1cccc(NC(=O)Cc2nc(-c3ccc(OC)cc3)no2)c1 | 77% (inactive)
40 | COc1cccc(OC(=O)N2CCOCC2)c1 | 103% (inactive)
41 | O=C(NCCN1CCCCC1)c1ccc(Cn2c(SCc3cccc(F)c3)nc3cccnc32)cc1 | 103% (inactive)
42 | COc1ccc(NC(=O)C2=CC(c3cccs3)=NS(=O)(=O)N2C)cc1 | 94% (inactive)
43 | CCc1ccc(CNC(=O)c2sc3ncccc3c2-n2c(C)ccc2C)cc1 | 0% (active)
44 | CCOc1ccc(NC(=O)C(=O)NCCc2csc3nc(-c4ccccc4F)nn23)cc1 | -1% (active)
45 | O=C(NCC(=O)N1CCCCC1)c1ccccc1 | 97% (inactive)
46 | COc1ccc(OC)c(NC(=O)CN2CCCN(Cc3ccccc3Cl)S2(=O)=O)c1 | 128% (inactive)
47 | O=C(O)c1ccc(Nc2nc3ccccc3c3nncn23)cc1 | 95% (inactive)
48 | CC1CCCN(c2nc(-c3ccccc3O)nc3ccccc23)C1 (configuration not stated) | -6% (active)
49 | O=C(NCCc1ccc(Cl)cc1)c1nnc(Cc2ccc(Cl)cc2Cl)o1 | 96% (inactive)
50 | COc1ccc(S(=O)(=O)c2cnc3ccc(Cl)cc3c2N2CCCCC2C)cc1 (configuration not stated) | 134% (inactive)

Row | SMILES | survival
51 | Cc1cccc(CNC(=O)c2ccc(Cn3c(=O)c4cccn4c4cccnc43)cc2)c1 | 48% (active)
52 | COC(=O)c1ccccc1NC(=O)c1c(NC(=O)c2ccco2)sc2c1CCC(C(C)(C)C)C2 (configuration not stated) | 137% (inactive)
53 | Cc1ccc(CNc2cc(C)nc3nc(-c4cccc(C)c4)nn23)cc1 | 124% (inactive)
54 | CC(=O)NC1(c2ccccc2)CCN(Cc2nnnn2C(C)(C)C)CC1 | 91% (inactive)
55 | Cc1cc(C)n(CCCO)c(=O)c1C#N | 86% (inactive)
56 | CCc1ccccc1-n1nnc(-c2nsc(NC(=O)c3ccc(C)c(C)c3)n2)c1C | 130% (inactive)
57 | COc1ccc(S(=O)(=O)c2cn(CC(=O)Nc3cc(C)ccc3C)c3ccccc3c2=O)cc1 | 86% (inactive)
58 | Cc1cc(C)c(NC(=O)Cn2c(=O)n(CC(=O)NCc3ccccc3Cl)c(=O)c3sccc32)c(C)c1 | 171% (inactive)
59 | Cc1cccc(CNC(=O)CCCn2c(=O)c3cccn3c3ccc(F)cc32)c1 | 79% (inactive)
60 | COc1cccc(C(=O)NC(=NCCc2c[nH]c3ccc(OC)cc23)Nc2nc(C)cc(C)n2)c1 | 55% (inactive)
61 | COc1ccc(NC(=O)C(Cc2ccccc2)n2cccc2)cc1OC (configuration not stated) | 79% (inactive)
62 | O=C1C2C3C=CC(C3)C2C(=O)N1c1ccc(Cl)cc1 (configuration not stated) | 70% (inactive)
63 | Cc1ccccc1Nc1c(-c2ccc(O)cc2)nc2c(C)cccn12 | 72% (inactive)
64 | CCc1ccc(-c2cn3c(n2)sc2cc(C(=O)NC4CCCCC4)ccc23)cc1 | 87% (inactive)
65 | Cc1ccc(-n2ncc3c(=O)n(Cc4ccccc4C)cnc32)cc1C | 127% (inactive)
66 | COc1ccc(Cl)cc1NC(=O)c1cc2nc(-c3ccc(C)cc3)cc(C(F)(F)F)n2n1 | 78% (inactive)
67 | COC(=O)c1cccc(NC(=O)C2CCN(S(=O)(=O)Cc3ccccc3)CC2)c1C | 77% (inactive)
68 | COC(=O)c1ccccc1NC(=O)c1ccc2nc(CCc3ccccc3)oc2c1 | 131% (inactive)
69 | CC1=C(C(=O)OCc2ccc(C)cc2)C(c2ccccc2C(F)(F)F)CC(=O)N1 (configuration not stated) | 124% (inactive)
70 | CCN(C(=O)c1cc2c(s1)-c1c(C)cccc1OC2)c1ccccc1F | 97% (inactive)
71 | Cc1cccc(C)c1Nc1c(-c2ccsc2)nc2cccc(C)n12 | 54% (inactive)
72 | CCOc1ccccc1NC(=O)Nc1nnc(N(C)Cc2ccccc2)s1 | 53% (active)
73 | O=C(O)c1ccc(NS(=O)(=O)c2ccc(Cl)c(C(=O)Nc3ccccc3)c2)cc1 | 73% (inactive)
74 | COc1cccc(CN(Cc2ccco2)C(c2ccc(OC)c(OC)c2)c2nnnn2Cc2ccccc2)c1 (configuration not stated) | 67% (inactive)
75 | CCOc1ccc(Cn2c(=O)oc3ccccc32)cc1 | 117% (inactive)

Row | SMILES | survival
76 | CCOC(=O)c1ccc(NC(=O)c2cn(-c3ccccc3)nc2-c2ccc(Br)cc2)cc1 | 70% (inactive)
77 | Cc1ccc(C(=O)Nc2ccc3oc(-c4ccc(C(C)(C)C)cc4)nc3c2)cc1 | 70% (inactive)
78 | Cn1c(CNc2nc(-c3ccccc3)cs2)nnc1SCC(=O)OC1CCCCC1 | 73% (inactive)
79 | Cc1ccc(F)cc1NC(=O)CSc1nc(-c2cccs2)cc(C(F)(F)F)n1 | 68% (inactive)
80 | COc1ccc(Br)cc1CNC(=O)CSc1n[nH]c(-c2ccccc2)n1 | 73% (inactive)
81 | CCCCCCOc1ccc(-c2nc3ccc(Br)cc3c(=O)o2)cc1 | 83% (inactive)
82 | Cc1nc(C)c(-c2ccc(SCC(=O)Nc3ccc(F)c(F)c3)nn2)s1 | 102% (inactive)
83 | COc1ccc(NC(=O)c2cc(S(=O)(=O)N3CCCCC3)cn2C)cc1Cl | 78% (inactive)
84 | O=C(Nc1nnc(S(=O)(=O)N2CCCCCC2)s1)c1ccccc1Br | 43% (active)
85 | NNc1ccc2nnc(C(F)(F)F)n2n1 | 73% (inactive)
86 | O=C(NCC(c1cccnc1)N1CCc2ccccc21)C(=O)Nc1ccccc1F (configuration not stated) | 101% (inactive)
87 | CNC(=O)c1c[nH]c2ccc(S(=O)(=O)Nc3cccc(Cl)c3C)cc2c1=O | 91% (inactive)
88 | CCn1cc(C(=O)O)c(=O)c2cc(F)c(N3CCN(C(=O)c4ccccc4F)CC3)cc21 | 3% (active)
89 | CCn1c(=O)cc(SCC(=O)NCCc2ccc(Cl)cc2)c2ccccc21 | 76% (inactive)
90 | O=C(Nc1cccc(Cl)c1)c1cc(-c2ccc3c(c2)OCO3)on1 | 77% (inactive)
91 | CCOc1nc(NCCO)nc(NCCC2=CCCCC2)n1 | 67% (inactive)
92 | COc1c(Cl)cc(Cl)cc1C(=O)Nc1cccc2cccnc12 | 143% (inactive)
93 | CC1CCc2c(sc(NC(=S)NC(=O)c3ccn(C)n3)c2C(N)=O)C1 (configuration not stated) | 99% (inactive)
94 | Cc1ccc2onc(CNC(=O)N3CCN(c4cccc(C)c4C)CC3)c2c1 | 48% (inactive)
95 | CCOc1cc(-c2nc(-c3ccc(-c4ccccc4)nc3OCC)no2)cc(OCC)c1OCC | 53% (inactive)
96 | C=CCN=C1SCC(=O)N1S(=O)(=O)c1ccc(C)cc1 | 60% (active)
97 | COc1ccc(NC(=O)CSc2nc(-c3cccs3)cc(C(F)(F)F)n2)cc1Cl | 37% (active)
